SW480 rereplic – inducers of DNA re-replication in SW480 colon cancer cells. SW480 DNA re-replication, Hoechst DNA content imaging, 48 h. Potency, µM (top dose mostly 46.1 µM), hits mostly activators. 340,000 tested, 1.8% active. AID 624297; also: nearly all actives have a fitted effect of over 55% in size
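Per well, 250 cells were exposed to pinned compound for 48 hr. Nuclear DNA was visualised with Hoechst (40 min, 37 C) and total object intensity recorded by fluorescence scanning.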
KB-V1 cytotox – kills drug-selected multidrug resistant KB-V1 cells. AID 1347076. Potency, µM (top dose mostly 46.1 µM), most hits filed as cytotoxic. KB-V1 MDR cells viability, CellTiter-Glo, 72 h. 400,000 tested, 3.4% active; also: nearly all actives have a fitted effect of over 60% in size
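KB-V1 MDR subline cells in DMEM (phenol-red free, 10% FBS) exposed to compounds in qHTS concentration series for 72 h at 37 degrees C. Viability read by CellTiter-Glo luminescence; concentration-effect curves fitted after normalization and correction.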
VP16 counter – Gal4-VP16 reporter inhibition counter-screen; Drosophila S2 Gal4-VP16 UAS-luciferase, luminescence, 20 h; Potency, µM (series often up to 53.6 µM), hits mostly inhibitors; 310,000 tested, 3.5% active; AID 2546;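 also: Gal4-VP16 expression switched on by copper sulfate through the metallothionein promoter; nearly all actives have a fitted effect of over 50% in size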
MCF10A rereplic – inducers of DNA re-replication in MCF 10A breast cells; MCF 10A DNA re-replication, Hoechst nuclear intensity, 48 h; Potency, µM (doses to about 46.1 µM), most hits filed as activators; 350,000 tested, 2.9% active; also: nearly all actives have a fitted effect of over 50% in size
KB-3-1 cytotox – kills parental KB-3-1 adenocarcinoma cells | 400,000 tested, 1.4% active | AID 1347075 | KB-3-1 viability, CellTiter-Glo ATP luminescence, 72 h | Potency, µM (highest dose often 46.1 µM), actives largely listed as cytotoxic; also: nearly all actives have a fitted effect of over 60% in size
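Screening of KB-3-1 cells (DMEM, 10% FBS, phenol-red free) ran from lowest to highest compound concentration; after 72 h at 37 °C viability was read luminescently and curves fitted.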
RORg inh – blocks mouse ROR gamma transcriptional activity; P51450; Drosophila S2 Gal4-RORgamma UAS-luciferase reporter, 20 h; Potency, µM (titrated, usually from 53.6 µM), usual class: inhibitors; 310,000 tested, 5.4% active; AID 2551; also: nearly all actives have a fitted effect of over 60% in size
Target sequence (P51450 whole entry, looked up, the tested form may be a part): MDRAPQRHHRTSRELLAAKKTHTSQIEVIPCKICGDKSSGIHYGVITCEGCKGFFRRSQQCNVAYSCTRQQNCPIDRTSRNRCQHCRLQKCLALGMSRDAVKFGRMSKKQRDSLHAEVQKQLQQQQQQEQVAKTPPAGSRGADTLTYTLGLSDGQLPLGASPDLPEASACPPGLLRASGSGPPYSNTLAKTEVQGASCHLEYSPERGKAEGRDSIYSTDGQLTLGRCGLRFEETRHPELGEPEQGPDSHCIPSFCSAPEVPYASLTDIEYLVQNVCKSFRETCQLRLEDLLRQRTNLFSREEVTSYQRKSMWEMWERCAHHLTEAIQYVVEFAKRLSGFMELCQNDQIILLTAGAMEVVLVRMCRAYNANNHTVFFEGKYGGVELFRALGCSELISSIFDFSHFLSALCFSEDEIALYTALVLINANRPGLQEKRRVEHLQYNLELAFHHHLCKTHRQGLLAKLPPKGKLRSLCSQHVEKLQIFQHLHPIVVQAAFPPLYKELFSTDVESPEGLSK
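Schneider cells (Drosophila), stable Gal4 DBD–ROR gamma + UAS-luc; 1 hr cmpd preincubation; Cu2+ induction 700 uM final; 20 hr ambient; luminescence.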
Numbers stand for hits; - = inactive; ? = inconclusive; . = no result shown; ! = not active in a repeat; [ ] = dose if it differs, or a comment. Most compounds without a hit are left out; they make up all but 10% or so of the library. Calls follow the shape of the dose curve; as a rule, active = well fitted curve in the direction sought with a large enough effect; inconclusive = small, poorly fitted or top-dose-only effect, or another doubt; inactive = no such curve, though single readings can be large; an effect the other way counts as inactive or inconclusive.

SMILES | SW480 rereplic | KB-V1 cytotox | VP16 counter | MCF10A rereplic | KB-3-1 cytotox | RORg inh
COc1ccc(C2C(C#N)=C(N)Oc3c2sc2nc(C)cc(C)c32)cc1 (centres undefined) | ? | 21µM | - | 16µM | ? | -
COc1ccc(-c2nnn(CC(=O)N(Cc3cccs3)C(C)C(=O)NC3CCCC3)n2)cc1OC (centres undefined) | - | 2.1µM | - | - | - | -
CNC(=O)C(=O)N/N=C/c1ccc(Br)cc1 | - | - | -[10 µM] | - | - | -
CC(C)N1CC2(CC(c3ccc(Cl)cc3Cl)=NO2)CN1C(=O)c1ccc(C(C)(C)C)cc1 (centres undefined) | . | - | . | . | - | .
CCCc1nc(SCC(=O)Nc2cc(C)on2)c2ccccc2n1 | ? | ? | - | ? | ? | -
O=C(NCc1ccc(Cl)cc1)C(=O)NCC(c1cccnc1)N1CCN(c2ccccc2)CC1 (centres undefined) | . | - | . | . | ? | .
CCOC(=O)c1nc(N2CCN(c3ccc(F)cc3)CC2)c2c(C)noc2n1 | . | - | . | . | - | .
CN(C)c1ccc(CNS(=O)(=O)c2ccc3[nH]c4c(c3c2)CCCCC4)cc1 | . | 16µM | . | . | ? | .
COc1cccc(CNc2ccccc2O)c1OCc1ccccc1F | 21µM | - | - | ? | - | ?
CN1/C(=C\C=O)C(C)(C)c2ccccc21 | - | - | - | - | - | ?
CCCN(CCC)CCNC(=O)C1CCN(Cc2nc(-c3ccc(Cl)cc3)oc2C)CC1 | - | ? | - | - | 23.1µM | -
COc1ccc(C(C)NC(=O)c2ccc(Br)cc2)cc1OC (centres undefined) | - | 16µM | - | - | - | ?
CC1(C(=O)NS(=O)(=O)c2ccc(C#N)cc2)CCN1C(=O)CC1CCCCC1 (centres undefined) | . | - | . | . | ? | .
Cc1cccnc1Nc1nc(-c2ccc(O)cc2O)cs1 | - | ? | ? | ? | - | 6.3µM
CCOC(=O)c1cnc(SC)nc1Oc1cccc(NS(=O)(=O)c2ccc(F)cc2)c1 | - | - | - | - | - | -
Cc1ccc(-c2nc(S(=O)(=O)c3ccc(Cl)cc3)c(N3CCCCC3)o2)cc1 | . | ? | . | . | - | .
O=C(NCCC1=CCCCC1)c1ccc(=O)oc1 | - | - | - | -[0.0737 µM] | - | -
NC(=O)NC(CC(=O)NNC(=O)c1cccs1)c1ccc(Cl)cc1 (centres undefined) | - | - | . | - | - | .
CCOc1ccc(C(=O)Nc2cc(C)on2)cc1 | - | ? | ? | - | - | ?
Cc1ccc(C2CC(=O)c3cnc(N4CCc5ccccc5C4)nc3C2)cc1 (centres undefined) | - | 23.1µM | - | - | - | -
COc1cc(C(=O)OC(C)C(=O)Nc2ccc3c(c2)OCO3)ccc1OCc1c(C)noc1C (centres undefined) | -[9.22 µM] | - | - | - | - | -
Cc1noc(NS(=O)(=O)c2ccc(NC(=O)CSc3nc4c(cc3C#N)CCCCC4)cc2)c1C | - | - | - | 21µM | - | -
NC(=O)c1cc[n+](CC(=O)NC(=O)Nc2ccccc2)cc1 | - | - | . | - | - | .
O=C(/C=C/c1ccccc1O)c1ccco1 | ? | ? | 11µM | 15µM | ? | 7.9µM
CCOC(=O)/C(=N/Nc1ccc(Cl)cc1)Sc1nnnn1-c1ccc(C)cc1 | - | - | ? | - | - | 6.31µM
SMILES | SW480 rereplic | KB-V1 cytotox | VP16 counter | MCF10A rereplic | KB-3-1 cytotox | RORg inh
COc1ccc(-c2cn3c(C)c(C(=O)Nc4ccncc4)sc3n2)cc1 | ? | - | 13µM | ? | - | -
CC1(C)CC(=O)c2cc(-c3nc(-c4ccc(Cl)cc4)cs3)c(=O)n(-c3cccc(F)c3)c2C1 | . | - | . | . | - | .
Cc1ccc(NC(NC(=O)c2ccccc2[N+](=O)[O-])C(Cl)(Cl)Cl)cc1 (centres undefined) | - | 21µM | - | - | - | -
COc1cc(/C=C(\C#N)C(=O)Nc2cc(C(F)(F)F)ccc2Cl)ccc1OCC(=O)Nc1cccc(C(F)(F)F)c1 | ? | - | - | 20.6µM | - | -[10 µM]
Clc1ccc2ccc3cccnc3c2n1 | - | - | ? | - | - | 13µM
CN(Cc1ccccc1)C(=O)c1cc(-c2cccc(Cl)c2)on1 | . | - | . | . | - | .
O=C(NCc1ccccc1)C1Cc2c(-c3ccc4c(c3)OCO4)ccnc2O1 (centres undefined) | . | 1.16µM | . | . | 0.82µM | .
